The results in this text go back to PubChem BioAssay (NCI).

This is part of a sample that, as a whole, favours compounds with a hit. Of some 83,000 tested, about 20% had one in any assay.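 Method: cells in 96-well plates; compound added at one concentration; 48 h incubation; percent growth measured; values under 10 scored active.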 Values without a mark were called inactive. The source made the active and inactive calls.

Assay in all cases: NCI-60 one-dose screen, 48 h (100 = growth as untreated, 0 = no growth, -100 = all killed)
Conditions in all cases: 10 µM unless noted

In experiment [1] the test system is HCT-15 colon.
The subject of experiment [2] is HT29 colon.
Experiment [3] has as its system SNB-75 CNS.
For experiment [4], the system named is SNB-19 CNS.
Experiment [5] has as its system U251 CNS.
In experiment [6] the test system is PC-3 prostate.
Experiment [7] has as its system SK-MEL-5 melanoma.
Experiment [8] concerns UACC-62 melanoma.
The test system of experiment [9] is SK-MEL-28 melanoma.

In the case of `N=c1c(S(=O)(=O)c2ccccc2)cc2c(=O)n3ccccc3nc2n1C1CCCC1`, the growth is 86.2% in [1]; 117% in experiment [2]; 61.1% in [3]; 90.3% in experiment [4]; 85.9% in experiment [5]; 85% in [6]. Moreover, the growth was 84.2% in experiment [7], 80.2% in experiment [8] and 102% in experiment [9].
Consider `COc1cc(C(=O)/C=C/c2cc(-c3ccc4c(c3)OCO4)n[nH]2)cc(OC)c1OC`, for which the growth in experiment [1] is 19.6%; in experiment [2] it was 3.4% (active); in experiment [3], 26.7%; in experiment [4] it was 33.2%; in experiment [5], 5.54% (active); in experiment [6], 6.51% (active). Also, the growth in experiment [7] was 63%; in [8], 55.7%; in experiment [9], 76.2%.
Take `COc1ccc(/C=C/C(=O)c2ccc([N+](=O)[O-])cc2)cc1`: the growth in [1] is 104%; in [2], 95.3%; in experiment [3], 104%; in experiment [4], 96.9%; in experiment [5], 97.5%; in [6], 92%. Also, the growth is 105% in [7], 88% in experiment [8] and 112% in experiment [9].
With `O=C(NO)c1ccc(Cn2c(=O)n(-c3ccccc3)c(=O)c3ccccc32)cc1`, the growth in experiment [1] is 39.6%; in experiment [2] it was 41%; in [3] it was 20.9%; in [4], 33.4%; in experiment [5] it was -3.66% (active); in experiment [6], -7.98% (active). Also, the growth in [7] was 16.5%; in [8] it was -24.6% (active); in experiment [9], -1.55% (active).
On to `CN1CCN(CC#CCn2c3c(c4ccccc42)C[C@]2(C)[C@H]4CC[C@@H]5[C@H]6[C@H]7OC(=O)[C@@]6(CCC7(C)C)CC[C@@]5(C)[C@]4(C)CC[C@H]2C3(C)C)CC1`, for which the growth in experiment [1] is 38.1%; in experiment [2], 30.4%; in [3] it was 113%; in [4] it was 87.6%; in experiment [5], 25%; in experiment [6], 58.5%. The growth in [7] was 93.3%; in experiment [8], 99.5%; in experiment [9], 106%.
Regarding `CC1(C)CC[C@]2(C(=O)NCCNCCN)CC[C@]3(C)C(=CC[C@@H]4[C@@]5(C)CCC(=O)C(C)(C)[C@@H]5CC[C@]43C)[C@@H]2C1`, the growth in experiment [1] was 27%; in [2] it was -2.78% (active); in experiment [3], 69.8%; in experiment [4], 56.1%; in experiment [5], -69.7% (active); in experiment [6] it was 40.9%. The growth in [7] was 87.6%; in experiment [8], -89.3% (active); in experiment [9], 38.6%.
On to `C=COCCCCCCCCCCCCCCCCCC`, for which the growth is 114% in [1]; 102% in experiment [2]; 122% in experiment [3]; 96.9% in [4]; 106% in [5]; 84.5% in experiment [6]. Further, the growth in experiment [7] was 112%; in experiment [8], 88.6%; in experiment [9], 104%.
On to `C/C(=N\Nc1cc(C)c2ccccc2n1)c1ccccn1`, for which the growth in experiment [1] was 21%; in experiment [2], -90.8% (active); in experiment [3], 31.5%; in experiment [4], 19.9%; in [5], -86.5% (active); in experiment [6] it was 15.9%. Further, the growth in [7] is -72.1% (active); in experiment [8], -52% (active); in experiment [9], -93.7% (active).
With `N#Cc1c(-c2ccco2)nc2c(c(-c3ccccc3)nn2-c2ccccc2)c1-c1ccc(O)cc1`, the growth is 38.4% in experiment [1]; 30.2% in experiment [2]; 71.1% in experiment [3]; 95.9% in experiment [4]; 61.6% in [5]; 23.8% in [6]. For the same compound, the growth was 87.1% in experiment [7], 89.2% in [8] and 74.7% in [9].
Consider `C/C(Cc1ccc(Cl)cc1)=C(/c1ccc(Cl)cc1)c1ccc(OCCN2CCCC2)cc1`, for which the growth in experiment [1] is 28.3%; in experiment [2], 22.1%; in [3], 78.2%; in [4] it was 89.8%; in [5], 58.3%; in experiment [6], 65.4%. The growth in [7] was 93.1%; in experiment [8], 95.6%; in experiment [9], 98.2%.
Consider `O=C1C=Cc2ncccc2C1=O`, for which the growth is 80.3% in experiment [1]; 108% in [2]; 119% in [3]; 85.2% in experiment [4]; 42.2% in experiment [5]; 88.5% in [6]. Besides, the growth in experiment [7] is 92.9%; in [8], 90.7%; in experiment [9], 121%.
For the compound `C=C(C)[C@@H]1CC[C@]2(C)CC[C@]3(C)[C@H](CC[C@@H]4[C@@]5(C)CCCNC(C)(C)[C@@H]5CC[C@]43C)[C@@H]12`, the growth is 19.2% in experiment [1]; 3.37% (active) in experiment [2]; 85.9% in [3]; 96.3% in experiment [4]; 11.9% in experiment [5]; 78.9% in experiment [6]. Moreover, the growth in experiment [7] was 98.4%; in [8] it was 105%; in experiment [9], 105%.
Turning to `O=C(N/N=C\c1ccccc1O)C1CC1`, the growth in [1] is 92.5%; in experiment [2] it was 107%; in [3], 98.1%; in experiment [4], 101%; in [5], 103%; in experiment [6] it was 92%. Further, the growth in [7] is 109%; in experiment [8], 102%; in experiment [9], 114%.
On to `c1ccc2[nH]c(-c3cc(-c4ccc5c(c4)OCO5)n[nH]3)nc2c1`, for which the growth was 56.7% in experiment [1]; 67.5% in experiment [2]; 33.8% in experiment [3]; 68.3% in experiment [4]; 36.6% in experiment [5]; 50.4% in experiment [6]. Moreover, the values for the growth in experiment [7], in [8] and in experiment [9] were 13.2%, 49.7% and 71.3%, respectively.
Turning to `N=C(N)c1ccc(S(N)(=O)=O)cc1`, the growth in [1] was 104%; in experiment [2] it was 105%; in experiment [3], 96.1%; in experiment [4], 99.1%; in experiment [5], 99.4%; in [6], 98.4%. For the same compound, the growth in [7] was 95.3%; in [8] it was 99.2%; in experiment [9] it was 104%.
Take `CC1(C)CC[C@]2(CO)CC[C@]3(C)C(=CC[C@@H]4[C@@]5(C)CC[C@H](NCO)C(C)(C)[C@@H]5CC[C@]43C)[C@@H]2C1`: the growth in experiment [1] was -76.1% (active); in [2], -43.2% (active); in experiment [3] it was -2.38% (active); in experiment [4], 17.8%; in experiment [5], -79.4% (active); in experiment [6], 7.13% (active). The figures for the growth in [7], in experiment [8] and in experiment [9] were -2.6% (active), -73% (active) and 60.8%, respectively.
For the compound `Cn1cc(-c2csc(-c3c[nH]c4ccc(F)cc34)n2)c2cccnc21`, the growth was 19.2% in experiment [1]; 11.3% in experiment [2]; 36.4% in [3]; 54.4% in experiment [4]; 37.5% in experiment [5]; 48% in experiment [6]. Moreover, the figures for the growth in [7], in [8] and in experiment [9] were 25.9%, 39.6% and 57.4%, respectively.
For the compound `CC(=O)O[C@H]1CC[C@]2(C)[C@H]3C(=O)C=C4[C@@H]5C[C@](C)(C(=O)N6CCCNCC6)CC[C@]5(C)CC[C@@]4(C)[C@]3(C)CC[C@H]2C1(C)C`, the growth in [1] is -96.5% (active); in [2], -63.5% (active); in [3], 80.1%; in experiment [4], 9.77% (active); in experiment [5], -94.5% (active); in experiment [6], 6.04% (active). Also, the growth in experiment [7] was 90.2%; in experiment [8], 13.7%; in [9] it was -74.5% (active).
As to `Clc1ccccc1-c1nc(Nc2nc3ccccc3s2)nc(C(Cl)(Cl)Cl)n1`, the growth was 19.2% in [1]; 13.1% in experiment [2]; 58.2% in [3]; 43.5% in [4]; 20.5% in experiment [5]; 40.8% in experiment [6]. Also, the values for the growth in experiment [7], in experiment [8] and in experiment [9] were 90.7%, 48.1% and 51.3%, respectively.
Turning to `Cn1cc(-c2nc(-c3cn(C)c4ncccc34)cs2)c2ccccc21`, the growth in experiment [1] is 20.4%; in experiment [2] it was 9.24% (active); in experiment [3], 20.9%; in experiment [4], 51.4%; in experiment [5] it was 31.8%; in experiment [6] it was 53.6%. The growth in [7] was 21.9%; in experiment [8], 33.2%; in experiment [9], 46.5%.
Take `C/C(=C(/c1ccccc1)c1ccc(N2C(=O)c3cccc4c(NCc5ccccc5)ccc(c34)C2=O)cc1)c1ccccc1`: the growth in experiment [1] is 103%; in experiment [2], 112%; in experiment [3], 94.6%; in experiment [4], 96.8%; in [5], 99.5%; in [6], 82.1%. Further, the growth in [7] was 99.3%; in experiment [8] it was 80.3%; in experiment [9], 107%.
As for `COc1cc2nc(Cl)nc(Nc3cccc(C(=O)/C=C/c4ccc(F)cc4)c3)c2cc1OC`, the growth was -4.45% (active) in [1]; 16.1% in experiment [2]; 88.3% in experiment [3]; 50.1% in experiment [4]; 32.6% in experiment [5]; 46.4% in experiment [6]. The growth is 73.4% in [7], 51.5% in experiment [8] and 62.6% in experiment [9].
As for `Nc1c(Cl)cc(N=Nc2ccccc2)cc1Cl`, the growth in [1] is 93%; in experiment [2], 100%; in experiment [3], 74%; in experiment [4] it was 100%; in experiment [5] it was 94.5%; in experiment [6] it was 96.2%. The growth in experiment [7] is 94.3%; in experiment [8], 57.5%; in [9] it was 106%.
Turning to `Cc1ccc(-c2nc([P+](c3ccccc3)(c3ccccc3)c3ccccc3)c(N3CCOCC3)o2)cc1`, the growth is 54.1% in [1]; -0.839% (active) in experiment [2]; 0.0247% (active) in [3]; 11.5% in [4]; 12.4% in experiment [5]; -18.8% (active) in experiment [6]. Besides, the growth in experiment [7] is -95.5% (active); in experiment [8] it was -29.4% (active); in [9] it was 29.9%.
Turning to `CCN1CCN(C(=O)[C@@]2(C)CC[C@]3(C)CC[C@]4(C)C(=CC(=O)[C@@H]5[C@@]6(C)CC[C@H](OC7C[C@@H](O)[C@@H](O)C(C)O7)C(C)(C)[C@@H]6CC[C@]54C)[C@@H]3C2)CC1` (stereo partly drawn), the growth was 34.2% in experiment [1]; 1.72% (active) in [2]; 86.7% in [3]; 39% in experiment [4]; 10.3% in [5]; 42.1% in [6]. Besides, the growth in experiment [7] is -5.54% (active); in [8], -69.3% (active); in experiment [9], -7.89% (active).
As for `C=C(C)[C@@H]1CC[C@]2(C=NCCCNCCCCNCCCN)CC[C@]3(C)[C@H](CC[C@@H]4[C@@]5(C)CCCNC(C)(C)[C@@H]5CC[C@]43C)[C@@H]12`, the growth in [1] was 82.6%; in experiment [2], 39%; in experiment [3] it was 114%; in experiment [4] it was 88.3%; in experiment [5], 91.6%; in experiment [6], 85.9%. The growth in experiment [7] is 96%; in experiment [8] it was 100%; in experiment [9], 111%.
Turning to `C=C(C)[C@@H]1CC[C@]2(C(=O)N3CCN(CC)CC3)CC[C@]3(C)[C@H](CC[C@@H]4[C@@](C)(CCC(=O)N5CCN(CC)CC5)[C@H](C(=C)C)CC[C@]43C)[C@@H]12`, the growth in experiment [1] was 9.11% (active); in experiment [2], 17.3%; in [3], 69.2%; in experiment [4] it was 85.1%; in experiment [5], 40.6%; in experiment [6] it was 32.5%. Besides, the growth in experiment [7] is 45.5%; in experiment [8] it was 50.9%; in [9] it was 55.8%.
